SMARCA2 activ: increases SMARCA2 function in MMTV reporter cells; MG213 cells, MMTV-luciferase reporter, dexamethasone, overnight; activation, % at 9.1 µM; actives 1% (n = 370,000); AID 652017; in the data active = activation above about 7.8%
DAX1 inh-1: inhibitors of DAX1 repression of SF-1 activated StAR promoter; HEK293T StAR-luciferase reporter, SF-1/DAX-1 repression relief; inhibition, % at 6.8 µM; actives 1.1% (n = 370,000);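 active = inhibition above the mean over all tested compounds plus 3 SD, cut at about 3.6% in these data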;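 also: higher inhibition means more luminescence from relief of DAX-1 repression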
hcDAF12 agonist: H. contortus DAF-12 activation, primary screen | AID 652067 | HEK293 hcDAF-12 lit1-tk-luc reporter, luminescence; 0% DMSO, 100% Δ7-dafachronic acid | activation, % at 6.8 µM | actives 1.4% (n = 370,000);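 active = activation above the mean of all tested compounds plus 3 SD, cut at about 5.5% in these data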
DAX1 inh-2: inhibitors of human orphan nuclear receptor DAX1 (NR0B1) | HEK293 Gal4-DAX1 luciferase reporter, luminescence | inhibition, % at 6.75 µM | actives 0.99% (n = 340,000);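 active = inhibition above the mean over all tested compounds plus 3 SD, cut at about 4.2% in these data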;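 also: inhibition shows as a rise in luminescence from relieved DAX1 repression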
Target sequence (P51843 207-470 limits assumed): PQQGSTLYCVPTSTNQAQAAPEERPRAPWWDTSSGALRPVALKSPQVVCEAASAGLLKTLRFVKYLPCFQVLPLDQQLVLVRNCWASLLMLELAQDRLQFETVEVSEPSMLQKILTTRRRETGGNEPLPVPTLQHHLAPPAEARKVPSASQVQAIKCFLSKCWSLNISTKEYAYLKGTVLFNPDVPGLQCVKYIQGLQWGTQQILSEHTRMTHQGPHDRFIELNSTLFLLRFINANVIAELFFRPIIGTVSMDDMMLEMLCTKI
ssDAF12 agonist: S. stercoralis DAF-12 activation, primary screen | actives 1% (n = 370,000) | activation, % at 6.8 µM | AID 652126 | HEK293 ssDAF-12/GRIP1 lit1-tk-luc reporter, luminescence; % of 3 µM dafachronic acid response;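 active = activation above the mean over all tested compounds plus 3 SD, cut at about 0.9% in these data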
hgDAF12 agonist: agonists of H. glycines DAF-12 nuclear receptor | HEK293 GAL4-hgDAF12 UAS-luciferase reporter, agonist luminescence; normalized to butyrate control | activation, % at 6.8 µM | actives 1.8% (n = 370,000) | AID 687014;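 active = activation above a cutoff set at the mean of all screened compounds plus 3 SD, cut at about 10% in these data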
Of the large screens only hits and unclear results are named; the others gave an inactive call. Sampled rows, rich in hits. Any-hit rate of the full collection: about 4.8%.

COC(=O)[C@]12C[C@H](CC(=O)NCc3cccc4ccccc34)C(=O)N(Cc3ccc(Cl)cc3Cl)C1=C[C@H](C(C)C)O[C@@H]2C1CC1	none (no result: DAX1 inh-2)
Cc1ccc2c(CN3CCC(C)CC3)cc(=O)oc2c1	hgDAF12 agonist 10.8
CC(Sc1nnc(NC2CC2)s1)C(=O)Nc1ccc(S(N)(=O)=O)cc1 (stereo unspecified)	none
CC(=O)N/N=C(\C)c1cccc(NC(=O)c2cccs2)c1	none
CC1(C(=O)NNC(=O)c2ccc(=O)oc2)CC1Br (stereo unspecified)	none (no result: DAX1 inh-2)
N#CCC[C@H]1CC[C@]2(CCCN(C(=O)c3ccccc3)C2)O1	none (no result: DAX1 inh-2)
CCC(/C=C1\Sc2ccc(OC)cc2N1CC)=C\c1sc2ccc(OC)cc2[n+]1CCCS(=O)(=O)[O-]	ssDAF12 agonist 5.6
O=C(Nc1ccc2c(c1)CCC2)C1COc2ccccc2O1 (stereo unspecified)	hgDAF12 agonist 12
Cc1cccc(S(=O)(=O)N2CCC[C@H]2C(=O)N2CCC[C@@H]2C(=O)NCc2ccccc2)c1	none (no result: DAX1 inh-2)
CN(C(=O)c1ccco1)c1nnc(-c2ccc(F)cc2)s1	none
Cc1cc(C(=O)Nc2nc3ccc(Cl)cc3s2)nn1C	hgDAF12 agonist 11 (no result: DAX1 inh-2)
O=C(COC(=O)COc1ccccc1[N+](=O)[O-])Nc1ccc(S(=O)(=O)N2CCCCC2)cc1	ssDAF12 agonist 1.2
CCCCCn1cnc2sc(CC)cc2c1=O	hgDAF12 agonist 12.4
Cc1ccc(S(=O)(=O)N(C)[C@H]2C[C@H]3c4[nH]c5cccc(-c6ccccc6)c5c4CCN3C(=O)[C@H]2[C@H](C)O)cc1	none (no result: DAX1 inh-2)
FC(F)(F)c1cc(Cc2nc3ccccc3n2C(CCc2ccccc2)c2nc3ccccc3[nH]2)cc(C(F)(F)F)c1 (stereo unspecified)	DAX1 inh-1 3.9 (no result: DAX1 inh-2)
CC(C)c1ccc(OCC(=O)N2CCCCCC2)c(Br)c1	hgDAF12 agonist 11
COc1ccc(Nc2nccc3c2nnn3C)cc1	DAX1 inh-1 4.2
O=C(OCc1nc2ccccc2s1)c1ccc(Br)o1	DAX1 inh-2 4.6
CC(C)[C@H](NC(=O)c1ccccc1)C(=O)N1CCC[C@H]1C(=O)NCCc1ccccc1Cl	none (no result: DAX1 inh-2)
CCCCNC(=O)C1CCN(S(=O)(=O)N2CCCCCC2)CC1	hcDAF12 agonist 5.9
S=C(NCc1ccc(Cl)cc1)OC1CCC12CCC(c1ccccc1)CC2 (stereo unspecified)	none (no result: DAX1 inh-2)
CC(C)CCN1C(Nc2ccccc2)=NC[C@@H]1CC(C)C	hcDAF12 agonist 6.3
CN1OC[C@@H]2CN3C(=Nc4cc(C(F)(F)F)cc(C(F)(F)F)c4)Sc4ccccc4[C@@H]3C[C@@H]21	none (no result: DAX1 inh-2)
CC(NC(=O)NC12CC3CC(CC(C3)C1)C2)C1CCCO1 (stereo unspecified)	DAX1 inh-2 7.2
Cc1ccc(Cl)cc1N1CCN(C(=O)C2CCC(=O)N2C(C)C)CC1 (stereo unspecified)	ssDAF12 agonist 1.7
CCOC(=O)[C@]12CCCC=C1N(Cc1ccccc1)C(=O)[C@H](CC(=O)NCCc1ccccc1OC)C2	none (no result: DAX1 inh-2)
CSCCC(NC(=O)c1ccc(Cl)cc1)C(=O)OCC(C)=O (stereo unspecified)	DAX1 inh-2 5.6
Cn1c(=O)[nH]c(=O)c2c1nc(SCC(=O)O)n2CCOc1ccccc1	ssDAF12 agonist 0.9
CCOC(=O)c1ccc(NC(=O)CSc2nnc(SCc3cccc4ccccc34)s2)cc1	none (no result: DAX1 inh-2)
COC(=O)Cc1nnn2c1[C@@H](C)[C@@H](c1ccccc1Br)O[C@@H](C)C2	none (no result: DAX1 inh-2)
COC(=O)CCN(C(=O)c1ccc2c(c1)OCO2)c1ccccn1	none
O=C(COc1ccc(Cl)cc1Cl)OCn1nnc2ccccc2c1=O	none
Cc1cc(C)cc(NC(=O)C(Sc2ncnc3ccccc23)c2ccccc2)c1 (stereo unspecified)	hcDAF12 agonist 6.4
C[C@H](O)[C@@H]1CN2CCc3c([nH]c4c(-c5ccc6c(c5)OCO6)cccc34)[C@@H]2C[C@@H]1N(C)C(=O)Nc1ccccc1	none (no result: DAX1 inh-2)
COc1ccc([C@H]2OC(=O)C[C@H]2C(=O)N2CCN(C(=O)C3CCCO3)CC2)cc1OC (stereo partly specified)	none (no result: DAX1 inh-2)
FC(F)(F)c1nnc2ccc(NCc3cccnc3)nn12	DAX1 inh-2 7.9
O=S1(=O)c2ccc(Br)cc2OC[C@@H](Cc2ccccc2)N1Cc1cn(CC2CCCCC2)nn1	none (no result: DAX1 inh-2)
CC(=O)Nc1ccccc1OCC(=O)NC(C)c1ccccc1 (stereo unspecified)	ssDAF12 agonist 1.0
O=C(CSc1nnc(-c2cccnc2)n1Cc1ccco1)Nc1cc(Cl)ccc1F	none (no result: DAX1 inh-2)
CCN1CCN(c2ccc(NC(=O)c3ccc(Br)o3)cc2)CC1	DAX1 inh-1 3.7, ssDAF12 agonist 1.1, hgDAF12 agonist 11
C#CCNC(=O)CSCc1nc(-c2ccc(OCC)cc2)oc1C	none (no result: SMARCA2 activ, DAX1 inh-1, DAX1 inh-2)
COCCCNC(=O)C[C@H]1C[C@@]2(C(=O)OC)C(=C[C@H](C3CCCC3)O[C@@H]2C)N(CCc2ccc(OC)c(OC)c2)C1=O	none (no result: DAX1 inh-2)
CCN(CC)CCCNC(=O)C(C)n1c2ccccc2c2nc(=O)cc(C)n21 (stereo unspecified)	DAX1 inh-2 5.4
Cc1occc1C(=O)n1nnc2ccccc21	hcDAF12 agonist 5.8 (no result: DAX1 inh-2)
O=C(NC1CCCCN(Cc2cccc(F)c2)C1=O)c1cccc(C(F)(F)F)c1 (stereo unspecified)	none (no result: DAX1 inh-2)
COC(=O)[C@H]1C[C@@]2(c3ccccc3)c3ccccc3N[C@H]2N1	none (no result: DAX1 inh-2)
O=C(c1cc(-c2ccc(Cl)cc2Cl)on1)N1CCCC1	none
O=C(CN1CCOCC1)NNC(=S)Nc1ccccc1	DAX1 inh-2 6.1
OCCN1CCCC12CCC(c1ccccc1)CC2 (stereo unspecified)	none (no result: DAX1 inh-2)
Cc1cc(C)nc(N/N=C/c2cccc(Cl)c2)n1	none
CCOC(=O)/C(C#N)=C/c1cc(C)n(-c2ccc(C)cc2)c1C	none
CC(=O)c1ccc(NC(=O)CCS(=O)(=O)c2ccc3c(c2)n(C)c(=O)c(=O)n3C)cc1	DAX1 inh-2 4.8 (no result: SMARCA2 activ, DAX1 inh-1, hcDAF12 agonist, ssDAF12 agonist, hgDAF12 agonist)
O=C(NC(c1ccccc1)c1ccccc1)C1CCCC1	ssDAF12 agonist 1.4
O=C(N/N=C/c1ccncc1)c1sc2ccccc2c1Cl	DAX1 inh-1 3.9
Cc1cccn2cc(-c3ccc4c(c3)NC(=O)CO4)nc12	none
CCCCNC(=O)C[C@H]1C[C@@]2(C(=O)OC)C(=C[C@H](C3CCCC3)O[C@@H]2C)N(Cc2ccco2)C1=O	SMARCA2 activ 7.8 (no result: DAX1 inh-2)
CC(C)(C)c1cc(NCCCn2ccnc2)n2ncc(-c3ccccc3)c2n1	hgDAF12 agonist 12 (no result: DAX1 inh-2)
O=C(Nc1ccc(Br)cc1)OCCN1CCCC12CCC(c1ccccc1)CC2 (stereo unspecified)	none (no result: SMARCA2 activ, DAX1 inh-1, DAX1 inh-2)
Cc1cccc(C)c1NC(=O)C(c1ccncc1)N1CCN(C)CC1 (stereo unspecified)	none (no result: DAX1 inh-2)
CCN(CC)c1ccc(/C=N/NC(=O)c2ccoc2C)c(O)c1	hgDAF12 agonist 11.6
Cc1cc(NC(=O)Nc2ccc(Cl)cc2)no1	DAX1 inh-2 4.8
Nc1nnc(-c2ccc(Cl)c(Cl)c2)s1	DAX1 inh-2 5.8
CC(=O)c1oc2ccccc2c1NC(=O)CCCN1C(=O)c2ccccc2C1=O	hcDAF12 agonist 5.8
COc1cc(OC)cc(C(C)c2ccc(-c3ccccc3)cc2)c1 (stereo unspecified)	none (no result: SMARCA2 activ, DAX1 inh-1, DAX1 inh-2)
O=C(/C=C/Nc1ccc([N+](=O)[O-])cc1)c1ccc(Br)cc1	none

High-throughput results (PubChem BioAssay)
